Laboratory results published in the supplement of paper PMC7366291.
± gives the standard deviation or the standard deviation of the averaged measurements.

Columns and labels:
Details in all cases: 25 µM; exposure: 24-48 hpf
[1] = test system: Danio rerio Tg(wt1b:EGFP) embryo, pronephros; experiment: glomerular separation, fold change vs DMSO control; higher = glomeruli further apart (abnormal)
Outline: (§1)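 Dechorionated Tg(wt1b:EGFP) zebrafish embryos were incubated at 28.5°C from 24 to 48 hpf with 25 μM compound in HEPES-buffered E3 containing 0.5% DMSO and 0.003% PTU. Distances and angles between 16 manually set points on maximum projections of dorsal pronephros images were measured in Fiji, with values over 2 SD from the feature mean excluded. Each feature is a fold change relative to the mean of same-day DMSO-treated embryos.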

[2] = test system: Danio rerio Tg(wt1b:EGFP) embryo, pronephros; experiment: glomerular width (mean of left and right), fold change vs DMSO control; higher = wider glomerulus
Outline: as §1

[3] = test system: Danio rerio Tg(wt1b:EGFP) embryo, pronephros; experiment: fraction of imaged embryos annotated as normal kidney; higher = less nephrotoxic; extreme values may be limits of the assay
Outline: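 Dechorionated Tg(wt1b:EGFP) zebrafish embryos were exposed in 12-well plates to 25 μM compound in 0.5% DMSO, 5 mM HEPES-buffered E3 with 0.003% PTU, from 24 to 48 hpf at 28.5°C. Tricaine-anaesthetised larvae were oriented dorsally in agarose-filled 96-well plates, and pronephroi were imaged by widefield fluorescence (470 nm, 10 z-slices). Each embryo was manually annotated from maximum projections. The read-out is the fraction of embryos per treatment assigned to the normal-kidney category.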

[4] = test system: Danio rerio Tg(wt1b:EGFP) embryo, pronephros; experiment: pronephric angle neck segment to proximal convoluted tubule (mean of left and right), fold change vs DMSO control; higher = larger pronephric angle
Outline: as §1

Row | SMILES | glomerular separation [1] | glomerular width [2] | fraction of imaged embryos annotated as normal kidney [3] | pronephric angle neck segment [4]
1 | O=C1c2cccc(O)c2C(=O)c2c(O)cccc21 [1,8-Dihydroxyanthraquinone] | 1.16 ± 0.45 | 1 ± 0.04 | 0.917 | 1.03 ± 0.036
2 | C=C1C(=O)O[C@H]2[C@H]1CC/C(C)=C/CC[C@@]1(C)O[C@@H]21 [Parthenolide] | 2.81 ± 1.2 | 0.8373 ± 0.0079 | 0.364 | 1.4 ± 0.038
3 | NC(=O)c1ccc[n+]([C@@H]2O[C@H](COP(=O)([O-])OP(=O)(O)OC[C@H]3O[C@@H](n4cnc5c(N)ncnc54)[C@H](O)[C@@H]3O)[C@@H](O)[C@H]2O)c1 [Nadide] | 0.955 ± 0.26 | 1.0386 ± 0.00057 | 0.75 | 0.9494 ± 0.0036
4 | CCCCC1=NC2(CCCC2)C(=O)N1Cc1ccc(-c2ccccc2-c2nnn[nH]2)cc1 [Irbesartan] | 3.04 ± 1.1 | 0.56 ± 0.11 | 0.75 | 1.1 ± 0.022
5 | CN1CCN(C2=Nc3cc(Cl)ccc3Nc3ccccc32)CC1 [Clozapine] | 0.792 ± 0.2 | 1.05 ± 0.011 | 1 | 0.975 ± 0.058
